Laboratory results: PubChem BioAssay (NCI)
Compounds without any hit were thinned out: in the full panel of roughly 79,000, 15% have a hit. Calls of active or inactive are those of the source. No stated cut-off is given here; in the data, active means growth inhibition above about 70%; inactive means the rest.

Legend:
[1] = NCI Yeast Anticancer Drug Screen. Data for the rad50 strain (AID 155);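 further: 0% = growth of vehicle-only cultures of the same strain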; conditions: S. cerevisiae rad50 strain growth inhibition; at 50.0 µM; active compounds read high
In short: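 Relative growth inhibition (compound vs vehicle) was measured in yeast with a defined repair-gene alteration.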

[2] = NCI Yeast Anticancer Drug Screen. Data for the mec2-1 strain (AID 157); conditions: S. cerevisiae mec2-1 strain, at 50.0 µM, active compounds read high
In short: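 Yeast mec2-1 mutant treated with compound. Readout: growth inhibition vs vehicle controls.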

[3] = NCI Yeast Anticancer Drug Screen. Data for the sgs1 mgt1 strain (AID 161);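 further: 0% = growth of cultures given vehicle only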; conditions: S. cerevisiae sgs1 mgt1 strain, at 50.0 µM, active compounds read high
In short: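 Inhibition of yeast growth, normalised to vehicle-treated controls, is reported for a strain bearing genetic alterations in DNA damage repair.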

[4] = NCI Yeast Anticancer Drug Screen. Data for the cln2 rad14 strain (AID 165);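 further: 0% = growth equal to vehicle treated cultures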; conditions: S. cerevisiae cln2 rad14 strain, at 50.0 µM, active compounds read high
In short: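 cln2 rad14 yeast strain; compound exposure; growth inhibition read vs vehicle controls.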

[5] = NCI Yeast Anticancer Drug Screen. Data for the bub3 strain (AID 167); conditions: S. cerevisiae bub3 mutant strain, at 50.0 µM, active compounds read high
In short: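 Screening used yeast with an engineered genetic alteration affecting cell cycle control. Compound-exposed cultures were compared with vehicle cultures, and reduced growth was taken as inhibition.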

[6] = NCI Yeast Anticancer Drug Screen. Data for the mlh1 rad18 strain (AID 175); conditions: S. cerevisiae mlh1 rad18 strain growth inhibition; at 50.0 µM; active compounds read high
In short: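 Yeast w/ defined DNA-repair lesions; compound exposure; growth vs vehicle controls → % inhibition.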

Measured: growth inhibition

CC(/C=N/N(C)C1=NCCCCN1)=N/N(C)C1=NCCCCN1
inactive: [1] 23.9% | [2] 12.7% | [3] 18.5% | [4] -21.6% | [5] -2.5% | [6] 29.4%

CCOC(=O)C(=CNc1cc(OC)cc2cccnc12)C(=O)OCC
inactive: [1] -12.8% | [2] 4.1% | [3] 0.15% | [4] 18.8% | [5] 16.1% | [6] -11.4%

CCCCCCCCCCCCCCCCOc1ccc2ccccc2c1
inactive: [1] 4.15% | [2] -6.25% | [3] 14.9% | [4] -56.4% | [5] 10.2% | [6] 29.2%

CC(C)CCC(=O)OCC(=O)c1ccc(-c2ccccc2)cc1
inactive: [1] 8.55% | [2] -13.1% | [3] 7.25% | [4] -1.45% | [5] 23.9% | [6] 9.1%

CCOCC(=O)NC1Cc2cc(OC)c(OC)cc2C1O (stereo unspecified)
inactive: [1] -29.8% | [2] -6.2% | [3] 0.1% | [4] -17.1% | [5] 2.15% | [6] 15.6%

C=CCNCc1cc(Cl)cc(Cl)c1O
inactive: [1] -8.35% | [2] -4.4% | [3] -19.1% | [4] -51.1% | [5] -10.2% | [6] 17.2%

CN1c2ccccc2C(=O)NC12CCN(CCCC(=O)c1ccc(F)cc1)CC2
inactive: [1] 6.6% | [2] 6.95% | [3] 46.8% | [4] 35.6% | [5] 21.9% | [6] 7%

O=C(/C=C/c1c[nH]c2ccccc12)c1ccccc1[N+](=O)[O-]
inactive: [1] 5.45% | [2] 9.75% | [3] 7.55% | [4] -7.7% | [5] 7.6% | [6] -7%

NS(=O)(=O)c1ccc(Nc2c3ccccc3nc3c(C(=O)NCCO)cccc23)cc1
inactive: [1] 51.8% | [2] -30.2% | [3] -15.9% | [4] -3.1% | [5] -10.6% | [6] -1.9%

O=S1(=O)OCCOS(=O)(=O)C1(I)I
inactive: [1] 11.7% | [2] -26.2% | [3] -2.35% | [4] 11.4% | [5] -9.7% | [6] 16.2%

Cc1ccc(NC(=O)CC(=O)CC(C)C)cc1C
inactive: [1] -22.2% | [2] -24.8% | [3] -17.4% | [4] 0.75% | [5] -37% | [6] -10.8%

N#C/C(=C\c1cccc(Br)c1)c1nc2ccccc2c(=O)[nH]1
inactive: [1] 5.75% | [2] 4.4% | [3] 0.2% | [4] 1.55% | [5] -14.4% | [6] -35.4%

Cc1nc(N)c2c(n1)C(Cc1ccccc1)N(C(=O)c1ccccc1)C2 (stereo unspecified)
inactive: [1] -5.6% | [2] -4.3% | [3] -24.1% | [4] -24.4% | [5] 6.55% | [6] -17.4%

NCCS/C=C\C(=O)OCc1ccc(Br)cc1
inactive: [1] 31.6% | [2] 4.4% | [3] 9.65% | [4] 6.45% | [5] 19.1% | [6] 54.1%

Fc1cccc(CSC(=S)Nc2ccc(Cl)c(C(F)(F)F)c2)c1
active: [1] 99.1% | [2] 99.5% | [3] 99.5% | [4] 99.2% | [5] 99.2% | [6] 99%

O=[N+]([O-])c1ccc(C2=NN(c3ccccc3)C(c3ccccc3)C2)cc1 (stereo unspecified)
inactive: [1] 8% | [2] 3.1% | [3] 0.5% | [4] -5.9% | [5] 8.85% | [6] 4%

O=[N+]([O-])c1ccc2[nH]nc(OCc3ccccn3)c2c1
inactive: [1] 35% | [2] 33.4% | [3] -23.8% | [4] 28.1% | [5] 7.15% | [6] 20.9%

COc1ccc(N=C2S/C(=N\C(=Nc3ccccc3)SCc3ccccc3)N(c3ccccc3)C2=Nc2ccc(OC)cc2)cc1
inactive: [1] -4.55% | [2] -5.85% | [3] -8.25% | [4] 4.05% | [5] -6.8% | [6] 5.25%

OC(CC1CCCCN1)c1ccc2c(c1)oc1ccccc12 (stereo unspecified)
inactive: [2] 56.9% | [3] 62.2% | [4] 56.2%
active: [1] 71.7% | [5] 73.8% | [6] 75.6%

CC(=O)CCC(=O)CCC(C)=O
inactive: [1] -0.05% | [2] 30.4% | [3] 6.05% | [4] -1.85% | [5] 29.1% | [6] -2.7%

Cc1ccc(NC(=O)C(=O)Cc2cccc[n+]2[O-])cc1C
inactive: [1] 25.4% | [2] 13.1% | [3] -4.1% | [4] 12.2% | [5] 9.05% | [6] -6.1%
